pPAFAH inh: pPAFAH enzyme inhibitors, primary screen, biochemical, fluorescence polarization, human. 330,000 compounds, 1.5% hits. Platelet-activating factor acetylhydrolase (Homo sapiens), Q13093. recombinant pPAFAH, FP-rhodamine probe fluorescence polarization. AID 463082, 2010. inhibition, % at 3.39 µM;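 active = inhibition above the mean inhibition across the screen plus 3 SD, cut at about 25% in these data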;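 note: inhibitors block binding of the rhodamine activity-based probe so polarization drops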
PAFAH1B3 FP inh: PAFAH1B3 enzyme inhibitors, primary screen, biochemical, fluorescence polarization, human; recombinant PAFAH1B3, FP-rhodamine probe; inhibition, % at 3.39 µM; 340,000 compounds, 0.28% hits; AID 492972, 2010;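 active = inhibition above the screen-wide average of all tested compounds plus 3 SD, cut at about 25% in these data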
PAFAH2 FP inh: PAFAH2 enzyme inhibitors, primary screen, biochemical, fluorescence polarization, human | AID 492956, 2010 | inhibition, % at 3.39 µM | recombinant PAFAH2, FP-rhodamine activity probe | 340,000 compounds, 0.99% hits | Platelet-activating factor acetylhydrolase 2, cytoplasmic (Homo sapiens), Q99487;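 active = inhibition above the mean over all tested compounds plus 3 SD, cut at about 30% in these data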;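 note: inhibitors block probe labeling of enzyme so polarization drops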
PAFAH1B2 inh: PAFAH1B2 enzyme inhibitors, primary screen, biochemical, fluorescence polarization, human. recombinant PAFAH1B2, FP-rhodamine activity probe. 340,000 compounds, 1.2% hits. AID 492953, 2010. inhibition, % at 3.39 µM. Platelet-activating factor acetylhydrolase IB subunit alpha2 (Homo sapiens), P68402;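 active = inhibition above the mean of all tested compounds plus 3 SD, cut at about 24% in these data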
PfM18AAP inh-1: PfM18AAP inhibitors, malaria aminopeptidase, primary screen, biochemical, QFRET, recombinant enzyme | H-Glu-NHMec fluorogenic cleavage | 290,000 compounds, 1.2% hits | inhibition, % at 7.35 µM | M18 aspartyl aminopeptidase (Plasmodium falciparum 3D7);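 active = inhibition above the campaign mean inhibition over all tested compounds plus 3 SD, cut at about 28% in these data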
Pemphigus Ab inh: inhibitors of pemphigus antibody binding to DSG3, primary screen, biochemical, bead-based, flow cytometry, scFv-GFP. Desmoglein-3 (Homo sapiens), P32926. AID 588358, 2011. 310,000 compounds, 0.48% hits. DSG3-coupled beads, scFv-anti-DSG3-GFP binding; hits give low values. binding (percent of control), % at 10 µM;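 active = binding more than 3 SD below its plate's average and above zero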;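 note: hits lower antibody fragment binding to DSG3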
Target sequence (P32926 whole entry, looked up, the tested form may be a part): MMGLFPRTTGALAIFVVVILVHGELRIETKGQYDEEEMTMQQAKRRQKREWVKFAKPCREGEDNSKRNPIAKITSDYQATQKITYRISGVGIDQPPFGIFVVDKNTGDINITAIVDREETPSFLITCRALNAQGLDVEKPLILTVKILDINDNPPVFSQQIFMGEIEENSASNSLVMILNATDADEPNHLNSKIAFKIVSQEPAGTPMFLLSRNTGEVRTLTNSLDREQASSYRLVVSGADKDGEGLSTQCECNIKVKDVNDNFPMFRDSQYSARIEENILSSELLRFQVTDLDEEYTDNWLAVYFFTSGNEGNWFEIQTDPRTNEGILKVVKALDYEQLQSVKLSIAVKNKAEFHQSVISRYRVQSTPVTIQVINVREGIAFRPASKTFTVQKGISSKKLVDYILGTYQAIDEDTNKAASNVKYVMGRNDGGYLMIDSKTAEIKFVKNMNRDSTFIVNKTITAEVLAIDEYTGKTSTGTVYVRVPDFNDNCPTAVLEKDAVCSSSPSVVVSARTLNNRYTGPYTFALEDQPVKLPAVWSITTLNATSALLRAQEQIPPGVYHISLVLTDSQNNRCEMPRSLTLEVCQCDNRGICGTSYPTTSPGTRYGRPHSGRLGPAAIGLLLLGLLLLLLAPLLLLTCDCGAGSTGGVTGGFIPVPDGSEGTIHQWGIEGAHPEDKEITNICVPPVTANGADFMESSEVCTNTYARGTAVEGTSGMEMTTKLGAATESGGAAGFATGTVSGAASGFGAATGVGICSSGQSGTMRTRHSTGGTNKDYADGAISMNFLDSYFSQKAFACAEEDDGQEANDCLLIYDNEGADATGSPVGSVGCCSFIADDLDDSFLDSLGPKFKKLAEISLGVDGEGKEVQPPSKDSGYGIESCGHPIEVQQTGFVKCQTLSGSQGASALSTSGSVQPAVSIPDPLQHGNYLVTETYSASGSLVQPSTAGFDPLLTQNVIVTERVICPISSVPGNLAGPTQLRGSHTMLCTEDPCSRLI
PfM18AAP inh-2: PfM18AAP inhibitors, malaria aminopeptidase, confirmation, biochemical, QFRET, recombinant enzyme, triplicate | H-Glu-NHMec fluorogenic cleavage | inhibition, % at 7.35 µM | shares compounds with PfM18AAP inh-1 | AID 2170, 2009 | 2,400 compounds, 28% hits;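 active = mean inhibition over replicate wells above the hit cutoff set for the earlier primary screen, cut at about 29% in these data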
CTSL1 confirm: cathepsin L1 inhibitors, retest, confirmation, counter-screen for PFM18AAP inhibitor project, biochemical, QFRET, triplicate; shares compounds with PfM18AAP inh-1; purified cathepsin L1, Z-Leu-Arg-MCA fluorescence; inhibition, % at 5.96 µM; 2,400 tested, under 10 active; AID 2178, 2009;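 active = average inhibition across replicates above the hit cutoff set in the earlier primary screen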
A number is an active result; - = inactive; ? = inconclusive; . = no result shown. In the library only some 3.8% were active in any assay of this set; here they are far more common.

SMILES	pPAFAH inh	PAFAH1B3 FP inh	PAFAH2 FP inh	PAFAH1B2 inh	PfM18AAP inh-1	Pemphigus Ab inh	PfM18AAP inh-2	CTSL1 confirm
O=C(O)CCC(=O)Nc1ccc(Cc2ccc(NC(=O)CCC(=O)O)c(O)c2)cc1O	-	-	-	-	58	?	-	-
CCC(C)(C)C1CCC2(CC1)NC(=O)N(CC(=O)N1CCN(c3ccccc3OC)CC1)C2=O (centres undefined)	.	.	.	.	.	-	.	.
CCOc1ccc(CNC(=O)CN2C(=O)CSc3ccc(S(=O)(=O)N4CCOCC4)cc32)cc1	.	.	.	.	.	-	.	.
COc1ccc2cc(C3=CC(=O)CC(C)(C)C3=O)ccc2c1	.	.	.	.	.	-	.	.
Fc1ccccc1NC(=S)NCc1ccccc1	-	-	-	-	-	-	.	.
CCN(c1ccccc1)S(=O)(=O)c1ccc(Cl)c(NC(=O)CSc2nc(N)cc(=O)[nH]2)c1	.	.	.	.	.	-	.	.
Cc1ccc(-n2sc3ccccc3c2=O)cc1S(=O)(=O)N1CCCCC1	-	-	-	-	40	12	66	-
C=CCc1c(C)nc(C)nc1N/N=C/c1ccccc1O	-	-	-	-	49.4	-	-	-
COc1ccc(C(=O)NNC2=CC(=O)CC(C)(C)C2)cc1	-	-	-	-	47	-	-	-
Cc1ccc(S(=O)(=O)CCC(=O)N(C)C2CCCCC2)cc1	-	-	-	-	-	-	.	.
N#CC1=C2SCN(Cc3ccco3)CN2C(=O)CC1c1ccccc1F (centres undefined)	-	-	-	-	-	-	.	.
COc1ccc(S(=O)(=O)N2CCN(CC(=O)c3ccc(O)c(O)c3)CC2)cc1	-	-	-	-	72	-	41	-
CCOc1ccc(CC(=O)C2C(=O)CC(C)(C)CC2=O)cc1OCC	-	-	-	-	-	.	.	.
Nn1c(SCC(=O)NC2CCCCCC2)nnc1-c1ccco1	.	.	.	.	.	-	.	.
COc1ccc(Cl)cc1C(=O)Nn1cnnc1	-	-	-	-	37	-	-	-
CCCOc1ccc(C2C(C(=O)/C=C/c3ccco3)=C(O)C(=O)N2CCN2CCOCC2)cc1OC (centres undefined)	-	-	-	-	33.1	-	-	-
C=CCNC(=S)NNc1nc2sc3c(c2c(=O)[nH]1)CC(C)(C)OC3	-	-	-	-	34	-	-	-
O=c1c2ccccc2sn1-c1ccc(S(=O)(=O)N2CCCC2)cc1	-	-	-	-	33	62	-	-
COc1cc(/C=N/Nc2ccccc2C(F)(F)F)ccc1O	-	-	-	-	39	-	-	-
CC(C)(C)c1ccc(/C=N/Nc2nncn2N)cc1	.	-	-	-	51	-	-	-
O=C(CC1C(=O)NCCN1Cc1ccccc1C(F)(F)F)NCCc1ccccn1 (centres undefined)	-	-	-	-	-	-	.	.
O=C(Nc1ccc(Br)cc1Cl)Nn1cnnc1	-	-	-	-	74.9	-	78.1	-
Cc1ccccc1NC(=S)NN1CCN(C)CC1	-	-	-	-	-	.	.	.
O=C(CSc1ncn[nH]1)Nc1ccc(Cl)c(S(=O)(=O)N2CCOCC2)c1	-	-	-	-	57.3	-	51.7	-
O=C(C[C@H]1C/C=C\CC[C@H](Cc2ccc(F)cc2)C(=O)O[C@@H](c2ccccc2)CNC1=O)N[C@H](CO)Cc1ccccc1	-	-	-	-	.	-	.	.
SMILES	pPAFAH inh	PAFAH1B3 FP inh	PAFAH2 FP inh	PAFAH1B2 inh	PfM18AAP inh-1	Pemphigus Ab inh	PfM18AAP inh-2	CTSL1 confirm
O=S(=O)(Nc1cc(S(=O)(=O)N2CCOCC2)ccc1NCC1CCCO1)c1ccccc1F (centres undefined)	-	-	-	-	.	-	.	.
Cc1ccc(S(=O)(=O)Nn2cnnc2)cc1	-	-	-	-	65	-	56	-
Fc1ccc(C[n+]2csc3ccccc32)cc1	-	-	-	-	36	-	-	-
COCc1[nH]nc2c1C(c1cc(OC)c(O)c(OC)c1)C(C#N)=C(N)O2 (centres undefined)	-	-	-	-	38	-	-	-
COc1ccc(OCC(=O)NNC(=S)NC(=O)c2ccc([N+](=O)[O-])cc2)cc1	-	-	-	-	33	-	-	-
CCC1=C(NCc2ccccc2)COC1=O	.	.	.	.	.	-	.	.
COc1cc(/C=C2/C(=O)ON=C2C)cc(Cl)c1O	-	-	-	-	32	-	-	-
CC1=C(C(=O)OCc2ccc3c(c2)OCO3)C(c2cccc([N+](=O)[O-])c2)NC(=O)N1 (centres undefined)	-	-	-	-	-	-	.	.
Cc1ccsc1C=C1C(=O)c2ccccc2C1=O	-	-	-	-	-	-	.	.
COc1ccc(C(=O)NCC(=O)OCC(=O)NC2CCCCCC2)cc1OC	-	-	-	-	.	-	.	.
Cc1cc(C)nc(NNC2=CC(=[N+]3CCCC3)CCC2)n1	-	-	-	-	56.9	-	45.3	-
CCN(CC(=O)Nc1cccc(OC)c1)C(=O)C1CC(=O)N(Cc2ccccc2Cl)C1 (centres undefined)	.	.	.	.	.	-	.	.
CCn1c(SCC(=O)N/N=C/c2ccccc2OCC(=O)O)nnc1-c1ccc(C)cc1	-	-	-	-	-	-	.	.
CC(NC(=O)C12CC3CC(CC(C3)C1)C2)C(=O)N/N=C/C1=C(N2CCOCC2)C(=C\c2ccccc2)/CC1 (centres undefined)	-	-	-	-	-	-	.	.
Cc1ccsc1/C=c1\sc2ncnn2c1=O	-	-	-	-	87	-	55	-
O=C(CN1CCN(S(=O)(=O)c2ccc(Cl)cc2)CC1)c1ccc(O)c(O)c1	-	-	-	33	70	-	39	-
Cc1cc(-c2ccc(/C=N/n3cnnc3)o2)ccc1Cl	-	-	-	-	-	-	.	.
CC(C)(C)[C@H]1COC(=O)CCCC/C=C\C[C@H](CC(=O)N(CCO)Cc2ccccc2)C(=O)N1	-	-	-	-	.	-	.	.
Nc1c(C(=O)NCCc2ccccc2)sc2nc(N3CCOCC3)c3c(c12)CCCC3	-	-	-	-	37.4	-	-	-
Cc1cc(F)ccc1S(=O)(=O)Nc1ccccc1C(=O)Nc1ncn[nH]1	-	-	-	-	49	-	48	-
Cc1ccccc1NC(=O)c1sc2nc(N3CCOCC3)c3c(c2c1N)CCCC3	27.1	-	-	-	41.2	-	-	-
O=c1ccc2[n+]([O-])c3ccc(O)cc3oc-2c1	.	149.5	154.8	136.3	39.1	-	-	-
COC(=O)c1c(NC(=O)/C=C/C(=O)O)sc(C)c1-c1ccc(C)cc1	-	-	-	-	-	-	.	.
CC1=NN(c2nc(-c3ccccc3)cs2)C(=O)C1	-	-	-	-	-	-	.	.
CC1CCCC(CC(N)=O)CC1 (centres undefined)	.	-	-	-	.	-	.	.
